TRHR ag: TRH receptor (human) agonism; TRHR cells, calcium flux fluo-8, FDSS agonist mode; 360,000 tested, 0.18% active; P34981; activation, % at 2 µM; also: 0% is about no effect
Target sequence (P34981 whole entry, looked up): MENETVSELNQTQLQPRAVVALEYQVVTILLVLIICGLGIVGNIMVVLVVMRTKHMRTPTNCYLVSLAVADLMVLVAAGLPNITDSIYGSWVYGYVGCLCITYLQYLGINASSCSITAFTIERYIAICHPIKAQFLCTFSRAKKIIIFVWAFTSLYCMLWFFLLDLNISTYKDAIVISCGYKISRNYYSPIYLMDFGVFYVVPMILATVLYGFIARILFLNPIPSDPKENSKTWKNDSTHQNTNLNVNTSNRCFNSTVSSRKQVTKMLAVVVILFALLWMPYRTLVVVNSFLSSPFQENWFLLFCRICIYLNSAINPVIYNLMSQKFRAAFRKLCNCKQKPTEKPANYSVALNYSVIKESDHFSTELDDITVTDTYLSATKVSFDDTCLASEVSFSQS
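Agonist-mode FDSS calcium read (Ex 480/Em 530, 1 s cycles) in 1536-well TRHR cells with fluo-8 dye, after 10-cycle baseline and 23 nL compound addition; TRH at EC20 (10 nM final) added afterwards for the enhancer phase.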
D1 PAM: human D1 dopamine receptor positive modulation | P21728 | HEK293 TREx D1 cells, calcium flux, dopamine EC20 potentiation | potentiation, % at 10 µM | 360,000 tested, 0.036% active | AID 504651; in the data active = potentiation above about 30%; also: 0% is about no effect
TRHR enhancer: allosteric enhancers of human TRH receptor | 360,000 tested, 0.66% active | AID 493056 | TRHR cells, fluo-8 calcium fluorescence, EC20 TRH enhancement | enhancement, % at 2 µM; in the data active = enhancement above about 30%; also: 0% is about no effect
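TRHR-expressing cells loaded with fluo-8 calcium dye were read kinetically (ex 480/em 530) during compound addition, then stimulated with an EC20 of TRH (10 nM final). Enhancement of the Gq-mediated intracellular calcium response was scored.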
D1 ag: agonists of human D1 dopamine receptor; activation, % at 2 µM; P21728; HEK293 T-REx D1 cells, calcium flux, agonist mode; 360,000 tested, 1% active; also: 0% is about no effect
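Tetracycline-induced HEK293 TREx D1 cells, force-coupled to calcium signalling, were dye-loaded with a no-wash calcium kit. Compound was pin-added after a 10 s baseline. Fluorescence was read kinetically at 1 cycle/s for 180 s, with calcium rises flagged as agonism.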
D1 antag: human D1 dopamine receptor antagonism | P21728 | HEK293 TREx D1 cells, calcium flux, dopamine EC80; hits give low values | activity change, negative = inhibition, % at 10 µM | 360,000 tested, 3.2% active; in the data active = activity change below about -30%; also: % is scaled to controls: 0 for no effect and ±100 for the full control effect
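Inducible Hek293 Trex D1 cells (tetracycline, overnight, 30 C). Calcium dye 30–90 min RT. Antagonist mode: EC80 dopamine added after 180 s compound read.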
Active calls of the source: *; x = no result shown. Hits are enriched below; roughly 4.7% of the tested compounds scored in any of these assays. Rule as the data show it, unless noted: active = activation above about 30%; inactive = the rest.

SMILES	TRHR ag	D1 PAM	TRHR enhancer	D1 ag	D1 antag
COc1ccc2c(c1)CCCN2C(N)=Nc1ccc(Cl)cc1	14	-10	-9	49*	-44*
CS(=O)(=O)CC[C@@H](C(=O)NCCc1ccccc1)N1Cc2ccccc2C1=O	0	-2	17	1	-2
Oc1ccc(Cl)cc1Cc1cc(Cl)ccc1O	-2	13	-2	111*	33
COc1ccc(-c2c3c(nc4sc(C(=O)Nc5cccc(OC)c5)c(N)c24)CC(C)(C)CC3=O)cc1	0	-2	-1	4	3
N#Cc1c(NC(=S)NC(=O)c2ccccc2)sc2c1CCN(CCc1ccccc1)C2	11	-4	4	48*	-5
COc1ccc(OCC(=O)Nc2cccc(-c3nc4ccccc4s3)c2C)cc1	-1	-1	1	35*	-16
CC1CCN(c2nc(-c3cccnc3)nc3scc(-c4ccccc4)c23)CC1	0	-4	41*	1	0
O=C(CN1C(=O)COc2ccc(S(=O)(=O)N3CCCCCC3)cc21)Nc1cccc(Cl)c1	0	6	-4	1	-23
O=C(Nc1ccc(F)c(F)c1)C1CCCN1S(=O)(=O)c1cccc2nsnc12 (stereo not given)	0	3	0	0	-5
Cc1nc(-c2cccc(NC(=O)Nc3ccc([N+](=O)[O-])cc3)c2)no1	2	-6	-9	25	-45*
OC1(c2ccc(OC(F)F)cc2)CSC(=Nc2cccnc2)N1C1CC1 (stereo not given)	2	-12	0	10	-30*
Cc1ccc(S(=O)(=O)N(CC(=O)N/N=C/c2cccc(C)c2)c2cccc3cccnc23)cc1	0	-10	-15	3	-30*
CCC(CC)C(=O)NCCc1ccc(S(N)(=O)=O)cc1	1	-3	1	1	-42*
Cc1cccc(C(=O)N2CCc3cc(CNC(=O)c4ccnn4C)ccc32)c1	-1	-3	2	16	-36*
COc1cccc(-n2c(=O)c3sccc3n(Cc3cc(=O)n4cc(Cl)ccc4n3)c2=O)c1	-2	0	10	-1	-32*
CCOc1ccc(C2=C(C(=O)CC)Sc3nncn3N2C(=O)CC)cc1	0	1	-2	2	x
COCc1ccc(C(=O)N2CCCC(C(=O)c3ccc(SC)cc3)C2)s1 (stereo not given)	0	1	0	7	-36*
COc1ccc2nc(S(=O)Cc3ncc(C)c(OC)c3C)[nH]c2c1 (stereo not given)	-1	-2	32*	2	-13
O=C1C(Cl)=C(Nc2ccc(F)cc2)C(=O)N1CCc1ccccc1	1	-3	4	2	-35*
COc1cccc2cc(C(=O)N(Cc3cccs3)CC3CCCO3)c(=O)oc12 (stereo not given)	0	-4	3	1	-38*
CC(C)CNC(=O)C1=CC(c2ccc3c(c2)OCO3)=NS(=O)(=O)N1C	1	-3	-6	9	-21
O=C(COC(=O)COc1cccc(F)c1)NCCC1=CCCCC1	1	-4	17	0	-32*
CC(=O)c1ccc(OCc2cc(C(=O)N3CCC(Oc4ccccc4C)CC3)no2)cc1	1	-6	-6	26	-53*
O=C(OCc1c(Cl)nc2sccn12)c1cc2c(s1)CCCC2	0	-3	33*	3	4
NC(N)=NCCC[C@H](NC(=O)CNC(=O)c1ccccc1)C(=O)Nc1cc(C(F)(F)F)ccc1Cl	-2	7	1	0	-13
SMILES	TRHR ag	D1 PAM	TRHR enhancer	D1 ag	D1 antag
COc1ccc(Cl)cc1NC(=O)c1c(NCc2cccs2)sc2c1CCCC2	0	6	-6	1	-20
O=C(NCCc1ccc(Cl)cc1)C1CCN(Cc2cc3ccccc3n2Cc2ccccc2)CC1	1	2	-5	8	16
COc1cccc(NC(=O)C2CCCN(c3nnc(-n4c(C)ccc4C)s3)C2)c1 (stereo not given)	-1	1	0	0	-14
COc1ccc(C(=O)NCc2ccccc2CN2CCCC2)cc1S(=O)(=O)N1CCOCC1	0	-19	4	1	-57*
COc1ccc(/C=N/Nc2nc(N3CCCC3)nc(N3CCCC3)n2)c(OC)c1OC	1	-7	1	-1	-42*
Cc1n[nH]c(=S)c2nn(-c3ccccc3)c(C)c12	-1	-9	-1	1	-33*
CCOc1ccc(-c2cc(C(=O)NCc3ccccc3Cl)c3ccccc3n2)cc1	1	-2	-4	-2	-36*
Cc1ccc(C(=O)c2cn(Cc3cccc(C)c3)c3nc(C)ccc3c2=O)cc1	1	13	-4	2	6
COc1ccc(NCc2cc3cc4c(cc3n(CC(=O)Nc3ccc(C)c(C)c3)c2=O)OCO4)cc1	2	0	-1	19	-3
CC(C)(C)C(=O)NC(n1cnc2c(N3CCOCC3)ncnc21)C(Cl)(Cl)Cl (stereo not given)	1	-5	-4	0	-34*
CCN(CCO)Cc1csc2ccc(Cl)cc12	0	-4	-2	3	4
Cc1ccc(S(=O)(=O)Nc2ccc(NC(=O)Nc3cccc(C(F)(F)F)c3)cc2)cc1	0	-8	8	3	-1
CCOC(=O)C1(CCOc2ccccc2)CCN(Cc2ccc(OC)c(O)c2)CC1	-1	0	-1	27	-71*
Cc1cc2c(s1)c1cnn(Cc3ccc(C(F)(F)F)cc3)c(=O)c1n2C	0	-7	-1	2	13
CCc1nnc(NS(=O)(=O)c2ccc(NC(=S)NC(=O)c3ccc(OC)c(OC)c3)cc2)s1	0	5	-5	2	-2
Cc1cccc(Oc2ccccc2NC(=O)CSCC(=O)Nc2cc(C)on2)c1	0	-7	-10	15	-44*
Cc1ccc(CS(=O)(=O)c2ccccc2-c2nnc(-c3ccc(Cl)cc3)o2)cc1	1	-6	-3	15	-39*
Cc1ccc(/C=N/N2CCCCC2)o1	0	-1	1	3	6
Cc1cc(C)c(S(=O)(=O)c2ccc(C(C)(C)C)cc2)c(Cl)n1	0	-7	9	34*	-27
O=C(Nc1ccc(Br)cc1)c1ccc(F)c(S(=O)(=O)N2CCc3ccccc32)c1	1	-2	3	5	11
Cc1cc(=O)[nH]c(N2CCCNCC2)n1	0	-1	5	7	12
CCOc1ccccc1NC(=O)COC(=O)/C=C/c1ccc(OC)c(OC)c1	0	-4	3	6	-38*

Screens as filed in PubChem.
